Consider 19 compounds from PubChem BioAssay AID2108 (National Center for Advancing Translational Sciences (NCATS), 2009).

Inconclusive results are not listed. Activity calls are given as the source filed them. The call rests on the fitted dose curve; in most records, active means well fitted curve in the direction sought with a large enough effect; inconclusive means small, poorly fitted or top-dose-only effect, or effect the other way, or another doubt; inactive means no such curve, though single readings can be large or run the other way.

This experiment concerns the target Alpha-galactosidase A (Homo sapiens) (UniProt P06280). Nature of the experiment: Confirmation of Inhibitors of Human alpha-Galactosidase Using Spleen Homogenate. As to conditions: alpha-galactosidase enzyme activity; series mostly up to 56.2 µM. The method in brief: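 Human spleen homogenate (1 ug) with 1 mM 4-methylumbelliferyl-alpha-D-galactopyranoside in citrate-phosphate pH 5.0, 0.01% Tween-20, 37C 40 min; compounds 0.5 nM–58 uM final. Stopped at pH 10, fluorescence Ex 365/Em 440; AC50 from Hill fits.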

Sequence of Alpha-galactosidase A (Homo sapiens) (P06280 32-429 limits assumed): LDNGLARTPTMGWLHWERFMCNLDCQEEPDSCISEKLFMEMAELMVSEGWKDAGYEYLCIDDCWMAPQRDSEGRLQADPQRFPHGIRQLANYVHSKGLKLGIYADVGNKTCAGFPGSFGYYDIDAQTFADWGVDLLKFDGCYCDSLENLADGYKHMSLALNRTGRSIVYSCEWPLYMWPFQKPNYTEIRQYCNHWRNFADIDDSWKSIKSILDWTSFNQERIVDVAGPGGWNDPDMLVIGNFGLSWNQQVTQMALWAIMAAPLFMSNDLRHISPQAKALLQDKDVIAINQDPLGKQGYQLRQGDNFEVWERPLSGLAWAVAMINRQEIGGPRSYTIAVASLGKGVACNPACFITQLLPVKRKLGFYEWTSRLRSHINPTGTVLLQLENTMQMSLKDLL

Turning to `Cn1c(=O)c2sccc2n2c(CCCC(=O)Nc3ccc(F)c(F)c3)nnc12`, the compound was called inactive.
`COCCSc1nc(N)c2c3c(sc2n1)CN(C)CC3`: the compound was classed as inactive.
For `CCCCN1C[C@H](O)[C@@H](O)[C@H](O)[C@H]1CO`, the call was inactive.
For the compound `CC1CC(C)CN(CC(=O)N2c3ccccc3CCc3ccccc32)C1` (centres undefined), the outcome was inactive.
As for `CC(C)C[C@H](NC(=O)c1nc[nH]c1C(=O)NCC(=O)OCc1ccccc1)C(=O)OC(C)(C)C`, the compound was called inactive.
Take `N#Cc1ccc(S(=O)(=O)N2CCOCC2)cc1`: the result was inactive.
Turning to `OCCN1CC(O)C(O)C(O)C1CO` (centres undefined), the compound was classed as inactive.
As for `Cc1cc(C)c(C(=O)Cn2cnc3cc([N+](=O)[O-])ccc3c2=O)cc1C`, the compound was called inactive.
As for `CCc1sc(-c2cc3ccc(O)cc3oc2=O)nc1-c1ccccc1`, the compound was classed as inactive.
As to `O=C(Cn1c(=O)[nH]n(-c2ccccc2)c1=O)N1CCCc2ccccc21`, the compound was classed as inactive.
Take `COC(=O)c1ccc(S(=O)(=O)N2CCOCC2)cc1`: the call was inactive.
For the compound `CNc1ncnc2c1ncn2[C@H]1C[C@H](OP(=O)(O)O)[C@@H](COP(=O)(O)O)O1`, the result was inactive.
Turning to `CC/C(=C(\c1ccccc1)c1ccc(OCCN(C)C)cc1)c1ccccc1`, the compound was classed as inactive.
As for `COc1ccc(/C=C/c2nnc(NC(C)=O)s2)cc1`, the compound was classed as inactive.
As to `CCOc1cc(/C=C2\SC(N)=NC2=O)ccc1O`, the outcome was inactive.
On to `CC1CCc2c(nc3ncnn3c2N2CCN(c3ccccc3F)CC2)C1` (centres undefined), for which the call was inactive.
On to `CCOc1c(Br)cc(CNc2ccc(N3CCN(C(C)=O)CC3)cc2)cc1OC`, for which the outcome was inactive.
As for `C(=C\c1ccc2ccccc2n1)/c1ccc2c(c1)OCO2`, the outcome was inactive.
As for `O=C(O)C[C@@H]1C(=O)O[C@@H]2C(COC(=O)c3cc(O)c(O)c(O)c3)O[C@@H](OC(=O)c3cc(O)c(O)c(O)c3)[C@@H](OC(=O)c3cc(O)c(O)c4c3[C@H]1[C@H](O)C(=O)O4)[C@H]2OC(=O)c1cc(O)c(O)c(O)c1` (some centres undefined), the entry is “inactive”.
